114 molecules from PubChem BioAssay AID1671192 (National Center for Advancing Translational Sciences (NCATS), 2021) can be followed below.

For the assay, the target named is Polyunsaturated fatty acid lipoxygenase ALOX15 (Homo sapiens) (UniProt P16050). As to the kind of experiment: Counterscreen qHTS for inhibitors of human arachidonate 12S-lipoxygenase (ALOX12): ALOX15 Assay. Put shortly:
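Xylenol orange–ferric complex formation, read as the 573 nm to 405 nm absorbance ratio, tracks product from 50 uM arachidonic acid turned over for 30 min at RT. Enzyme is 40 nM ALOX15, pH 7.5 HEPES buffer, compound-preincubated 15 min.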
For orientation: Counterscreens check selectivity or assay interference.

Results filed as inconclusive are left out. Active and inactive are the calls of the source. Calls follow the shape of the dose curve; as a rule, active = well fitted curve in the direction sought with a large enough effect; inconclusive = small, poorly fitted or top-dose-only effect, or another doubt; inactive = no such curve, though single readings can be large or run the other way.

Chain of Polyunsaturated fatty acid lipoxygenase ALOX15 (Homo sapiens) (P16050 whole entry, looked up): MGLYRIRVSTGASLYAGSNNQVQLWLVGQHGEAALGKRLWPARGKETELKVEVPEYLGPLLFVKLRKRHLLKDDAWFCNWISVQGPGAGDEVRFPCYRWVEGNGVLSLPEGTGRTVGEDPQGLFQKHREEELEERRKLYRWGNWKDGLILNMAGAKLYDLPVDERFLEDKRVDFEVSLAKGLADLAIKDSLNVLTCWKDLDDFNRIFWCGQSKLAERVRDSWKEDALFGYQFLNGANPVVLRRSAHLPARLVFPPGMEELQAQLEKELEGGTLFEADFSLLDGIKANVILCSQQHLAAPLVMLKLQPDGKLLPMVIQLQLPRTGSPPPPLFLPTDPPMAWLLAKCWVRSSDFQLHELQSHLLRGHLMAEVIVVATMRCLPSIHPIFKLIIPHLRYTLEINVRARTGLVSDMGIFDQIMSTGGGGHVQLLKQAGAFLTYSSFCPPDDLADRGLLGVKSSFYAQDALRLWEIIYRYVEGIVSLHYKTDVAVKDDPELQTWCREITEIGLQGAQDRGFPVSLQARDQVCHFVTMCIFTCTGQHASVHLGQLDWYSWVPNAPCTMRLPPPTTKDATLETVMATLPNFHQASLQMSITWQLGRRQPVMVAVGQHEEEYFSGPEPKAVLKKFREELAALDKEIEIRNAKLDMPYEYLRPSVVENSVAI

In the case of `COc1cc(OC(F)(F)F)ccc1C(=O)NCc1nnc2n1C(C(=O)O)CC2` (centres undefined), the molecule was classed as inactive. To `COc1cccc(N2C(=O)NC(=NC3CCCC3)C23CCN(Cc2ccsc2)C3)c1` (centres undefined) belongs “inactive”. Consider `O=c1[nH]c(C2CCCN(Cc3cccc(-c4cccs4)c3)C2)nc2ccc(F)cc12` (centres undefined), for which the call was inactive. Then `O=C(O)c1cccc(-c2ccsc2)c1`, with “inactive”; and `NCc1ccccc1-c1ccc(O)cc1`, with “inactive”. To `C[S+](=O)([O-])N1Cc2ccccc2OC2(CCN(C(=O)c3ccc(N)nc3)CC2)C1` belongs “inactive”; to `CCN1CCC(c2nc3ccc(C)cc3c(=O)[nH]2)CC1`, “inactive”. To `O=C1NCc2ccccc2CC12CCCN2Cc1ccc(OC(F)(F)F)cc1` (centres undefined) belongs “inactive”. For the molecule `CN1CC(=O)N(C2CCNC2)Cc2c(NCCCN3CCCCC3)ncnc21` (centres undefined), the molecule was classed as inactive. `O=C(c1ccccc1)N1CCn2c(nnc2C2CCNCC2)C1`: the molecule was classed as inactive. To `Fc1ccc(OC2CN(Cc3cccc4ccccc34)C2)cc1F` belongs “inactive”; to `O=C1NCc2ccccc2CC12CCN(CCCc1ccccc1)CC2`, “inactive”; to `CCCC(=O)N1Cc2ccccc2CC2(CCCCN2Cc2ccccn2)C1` (centres undefined), “inactive”. Then `Fc1ccc(OC2CN(Cc3ccc(C(F)(F)F)cc3)C2)cc1F`, with “inactive”; and `CNCc1cccc(Oc2ccccc2)c1`, with “inactive”. Then `c1cc(NCCN2CCCC2)ccn1`, with “inactive”; and `CC[C@@H](Nc1ncnc2c1CN(C1CCNCC1)C(=O)CN2C)c1ccccc1`, with “inactive”. Turning to `COc1ccc(C(=O)N2CCOC3(CCN(C(=O)CN)CC3)C2)cc1`, the outcome was inactive. To `NCc1cccc(-c2ccccc2F)c1` belongs “inactive”; to `CN1CC(=O)N(C2CCNCC2)Cc2c(NCC3CCCCC3)ncnc21`, “inactive”; to `COc1ccc(-c2cc(C(=O)NCC3CC3)c3c(C4CCNC4)noc3n2)cc1` (centres undefined), “inactive”. To `c1cncc(CN2CCn3c(nnc3C3CCCNC3)C2)c1` (centres undefined) belongs “inactive”. Regarding `Cc1cc(C)cc(CN2CCC3(Cc4ccccc4CNC3=O)C2)c1` (centres undefined), the molecule was classed as inactive. To `N#Cc1ccc(CN2CC(Oc3ccc(F)cc3F)C2)cc1` belongs “inactive”; to `O=C1NC(=NC2CCCC2)C2(CCCN([S+](=O)([O-])c3cccc(C(F)(F)F)c3)C2)N1c1cc(F)cc(F)c1` (centres undefined), “inactive”. To `CC(C)CN1CCC(c2nc3ccc(F)cc3c(=O)[nH]2)CC1` belongs “inactive”. To `CCN1CCCC2(Cc3ccccc3CN(C(=O)c3ccccc3)C2)C1` (centres undefined) belongs “inactive”; to `O=C1NCc2ccccc2CC12CCN(Cc1ccc3ccccc3c1)C2` (centres undefined), “inactive”; to `CC1CCCN(c2ncnc3c2CN(C2CCCNCC2)C(=O)CN3C)C1` (centres undefined), “inactive”.

Turning to `Cc1cc(C(=O)NC2CC2)c2c(C3CCNCC3)noc2n1`, the molecule was called inactive. Then `O=C(c1cc(C2CC2)nc2onc(C3CCCNC3)c12)N1CCCCC1` (centres undefined), with “inactive”; and `N#Cc1ccc(CN2CCC3(CC(c4cccc(C(F)(F)F)c4)=NO3)C2)cc1` (centres undefined), with “inactive”.

Consider `CN1CC(=O)N(C2CCCNCC2)Cc2c(NCCc3ccccc3F)ncnc21` (centres undefined), for which the outcome was inactive.

As to `O=C(c1ccc(C(F)(F)F)cc1)N1CC(Oc2ccc3c(c2)OCO3)C1`, the result was inactive.

As to `CC(=O)NC1CC2(CCN(C(=O)CCCNC(=O)OC(C)(C)C)CC2)Oc2ccccc21` (centres undefined), the outcome was inactive.

In the case of `COc1cc(CN2CCCCC23Cc2ccccc2CNC3=O)ccc1F` (centres undefined), the call was inactive. To `O=C(NCC(F)(F)F)c1cc(C2CC2)nc2c1c(C1CCCN1)nn2-c1ccccc1` (centres undefined) belongs “inactive”; to `CN1CC(=O)N(C2CCNCC2)Cc2c1ncnc2N1CCC(O)CC1`, “inactive”; to `NCC(=O)N1Cc2ccccc2CC12CCCN(C(=O)c1ccccc1)C2` (centres undefined), “inactive”. To `COc1ccc(C(=O)N2CCc3nc(C4CC4)nc(-c4ccc(OC)cc4)c3C2)cc1` belongs “inactive”; to `COc1ccc(-c2cc(C(=O)NCC(C)C)c3c(C4CCCN4)noc3n2)cc1` (centres undefined), “inactive”. Then `Cn1cccc1CN1CCC2(CC1)C(=NC1CCCCC1)NC(=O)N2c1cc(F)cc(F)c1`, with “inactive”. With `O=C1NCc2ccccc2CC12CCN(Cc1ccc(F)cc1F)CC2`, the outcome was inactive. To `C[S+](=O)([O-])N1CC2(Cc3ccccc3NC2=O)C1` belongs “inactive”.

For the molecule `CC(=O)NC1CC2(CCN(C(=O)Cc3cnc[nH]3)CC2)c2ccccc21` (centres undefined), the molecule was classed as inactive.

For the molecule `CN1CC(=O)N(C2CCCNCC2)Cc2c1ncnc2N1CCSCC1` (centres undefined), the molecule was called inactive.

For `COc1cccc(N2C(=O)NC(=NC3CCCC3)C23CCCN(CC2CC2)C3)c1` (centres undefined), the molecule was classed as inactive.

As for `CC(C)[S+](=O)([O-])N1CCN(c2ccc(C=O)cc2)C(=O)C1`, the molecule was called inactive. Then `CC(C)Nc1ncnc2c1CN(C1CCCNC1)C(=O)CN2C` (centres undefined), with “inactive”; and `O=C(NC1CCCCC1)N1CCC(c2nnc3n2CCNC3)CC1`, with “inactive”. Then `O=C1c2ccccc2CN1C1CCN(Cc2cccc3ccccc23)CC1`, with “inactive”; and `CC(=O)NCCC(=O)N1Cc2ccccc2CC2(CCCN2CCc2ccc(C)cc2)C1` (centres undefined), with “inactive”; and `COc1cc(CN2CCC3(Cc4ccccc4CNC3=O)C2)cc(OC)c1` (centres undefined), with “inactive”. To `O=C1NCc2ccccc2CC12CCN(Cc1cccc(Br)c1)C2` (centres undefined) belongs “inactive”; to `C[S+](=O)([O-])N1CCCC(c2nnc3n2CCNC3)C1` (centres undefined), “inactive”; to `COc1cccc(N2C(=O)NC(=NC3CCCCC3)C23CCCN(C(=O)c2ccccc2)C3)c1` (centres undefined), “inactive”. For the molecule `CCc1nc2c(c(-c3ccc(OC)cc3)n1)CCN(Cc1cccc3ccccc13)CC2`, the outcome was inactive. Then `Cc1cc(Cl)ccc1NC1CN(C(=O)OC(C)(C)C)C1`, with “inactive”; and `CN1CC(=O)N(c2cccc(F)c2)Cc2c(NC3CCNCC3)ncnc21`, with “inactive”. For the molecule `CN(C)CCCC(=O)N1Cc2ccccc2CC2(CCCCN2Cc2ccccc2)C1` (centres undefined), the result was inactive. To `O=C(N1CCOCC1)N1CCCC1c1nnc2n1CCNC2` (centres undefined) belongs “inactive”. To `CC(C)[S+](=O)([O-])N1CCN(c2ccc(Cl)nn2)C(=O)C1` belongs “inactive”. For `CC(C)NC(=O)NC1CC2(CCN(Cc3ccc(O)cc3)CC2)c2ccccc21` (centres undefined), the outcome was inactive.

On to `CN1CC(=O)N(C2CCCNC2)Cc2c(NC3CCC3)ncnc21` (centres undefined), for which the result was inactive.

As for `COc1ccc(CNc2ncnc3c2CN(C2CCNCC2)C(=O)CN3C)cc1`, the result was inactive. As to `Cc1ccc(-c2ccccc2C=O)cc1Cl`, the call was inactive. As for `O=C(c1ccccc1)N1CCC2(CC1)C(=O)NCN2C(=O)Cc1ccccc1`, the result was inactive. On to `Cc1cc(C(=O)NC2CCNCC2)c2c(C3CCNCC3)noc2n1`, for which the result was inactive. Then `CC(C)(C)OC(=O)N1CC(Nc2ccc(O)cc2)C1`, with “inactive”; and `CCC(=O)N1Cc2ccccc2CC2(CCN(CCc3ccc(C)cc3)CC2)C1`, with “inactive”; and `CN(C)CC(=O)N1Cc2ccccc2CC2(CCCN(CC3CCNC3)C2)C1` (centres undefined), with “inactive”. Then `CN1CC(=O)N(C2CCCNCC2)Cc2c1ncnc2N1CCCC(CO)C1` (centres undefined), with “inactive”.

`NCc1ccc(-c2ccccn2)cc1`: the call was inactive. For the molecule `O=C(c1cc(C2CC2)nc2onc(C3CCCN3)c12)N1CCOCC1` (centres undefined), the molecule was classed as inactive. On to `CN(C)c1ccc(CN2CCn3c(nn(-c4ccc(Cl)cc4)c3=O)C2)cc1`, for which the result was inactive. To `CN(C)C(=O)N1CCCC(c2nnc3n2CCNC3)C1` (centres undefined) belongs “inactive”; to `COc1ccc(-c2cc(C(=O)NC3CCNCC3)c3c(C4CCCN4)noc3n2)cc1` (centres undefined), “inactive”; to `CN(C)CCC(=O)N1Cc2ccccc2CC2(CCCCN2CC2CCOCC2)C1` (centres undefined), “inactive”. Then `O=C1NCc2ccccc2CC12CCN(Cc1cccc3ccccc13)C2` (centres undefined), with “inactive”; and `O=C(NC1CCNCC1)c1cc(C2CC2)nc2onc(C3CCCN3)c12` (centres undefined), with “inactive”; and `CC(=O)N1CCn2cc(C(=O)N3CCOCC3)nc2C1`, with “inactive”. Take `Cc1ccc(CCN2CCC3(Cc4ccccc4CNC3=O)C2)cc1` (centres undefined): the result was inactive. Then `CNC(=O)c1cnn2c1CN(C(=O)c1ccccc1)CC2`, with “inactive”; and `N#Cc1ccc(CN2CCn3c(nn(-c4cccc(Cl)c4)c3=O)C2)cc1`, with “inactive”; and `CN1CC(=O)N(C2CCNC2)Cc2c(NC3CCN(Cc4ccccc4)CC3)ncnc21` (centres undefined), with “inactive”. To `Cc1ccc2nc(C3CCN(Cc4cccs4)CC3)[nH]c(=O)c2c1` belongs “inactive”; to `COc1ccc(F)cc1-c1ccccc1C=O`, “inactive”.

As to `CCN(CC)CC(C)NC` (centres undefined), the molecule was classed as inactive.

With `Cc1ccc(-c2ccccc2CN)c(C)c1`, the molecule was classed as inactive. To `CC(=O)Nc1ccc(C(=O)N2C3CCC2CN(C(C)C)C3)cc1` belongs “inactive”; to `Cc1cccc(N2Cc3c(NCCCOC(C)C)ncnc3N(C)CC2=O)c1`, “inactive”; to `O=c1n(-c2ccc(Cl)cc2)nc2n1CCN([S+](=O)([O-])c1ccccc1)C2`, “inactive”. To `CC(=O)N1CCC(c2nnc3n2CCNC3)CC1` belongs “inactive”; to `O=C1NCc2ccccc2CC12CCN(Cc1ccnc3ccccc13)CC2`, “inactive”; to `O=C1NCc2ccccc2CC12CCN(Cc1c[nH]c3ccccc13)C2` (centres undefined), “inactive”. As for `CC(C)(C)OC(=O)N1CC(Nc2cccc(Oc3ccccc3)c2)C1`, the call was inactive. Then `CC(C)CCN1CCn2c(nn(-c3ccc(Cl)cc3)c2=O)C1`, with “inactive”; and `C[S+](=O)([O-])N1CC2ON=C(C(=O)NCCc3ccc(Cl)cc3)C2C1` (centres undefined), with “inactive”; and `O=C1NCc2ccccc2CC12CCN(Cc1ccc(Cl)cc1)CC2`, with “inactive”. Then `CC(CO)Nc1ncnc2c1CN(C1CCCNCC1)C(=O)CN2C` (centres undefined), with “inactive”; and `O=C(c1ccc2c(c1)OCO2)N1CCC(c2nnc3n2CCNC3)CC1`, with “inactive”; and `CN1CC(=O)N(C2CCCNC2)Cc2c1ncnc2N1CCc2ccccc2C1` (centres undefined), with “inactive”.

`O=C(O)CCCC(=O)N1Cc2ccccc2CC2(CCCCN2CCc2ccccc2)C1` (centres undefined): the call was inactive. Then `CN1CC(=O)N(C2CCNCC2)Cc2c(NCCN3CCOCC3)ncnc21`, with “inactive”. To `O=C1NCc2ccccc2CC12CCN(Cc1ccc(-c3ccccc3)cc1)CC2` belongs “inactive”; to `CC1CCCN1c1ncnc2c1CN(C1CCCNCC1)C(=O)CN2C` (centres undefined), “inactive”. Regarding `N#Cc1cccnc1-c1ccc(C(=O)O)cc1`, the molecule was called inactive. Then `CN1CCN(CC2(N)CCCCC2)CC1`, with “inactive”; and `COc1cccc(N2C(=O)NC(=NC3CCCCC3)C23CCCN([S+](=O)([O-])c2cccc(C(F)(F)F)c2)C3)c1` (centres undefined), with “inactive”. On to `O=C(N1CCOCC1)N1CCC(c2nnc3n2CCNC3)CC1`, for which the result was inactive. To `O=C(O)CCC(=O)N1Cc2ccccc2CC2(CCCN2Cc2cccnc2)C1` (centres undefined) belongs “inactive”. To `CC(C)NC(=O)N1CNC(=O)C12CCN(C(=O)CN)CC2` belongs “inactive”. Take `COc1ccc(-c2nc(C3CC3)nc3c2CN(C(=O)c2ccccc2)CC3)cc1`: the molecule was classed as inactive. Consider `COC[C@@H]1CCCN1c1ncnc2c1CN(C1CCCNCC1)C(=O)CN2C` (some centres undefined), for which the molecule was classed as inactive.
